Laboratory results published in the supplement of paper PMC11732987, “Enantioselective OTUD7B fragment discovery through chemoproteomics screening and high-throughput optimisation” (Communications Chemistry, 2025).

Target: T1, USP38 (UniProt Q8NB14)
T1 sequence (whole entry): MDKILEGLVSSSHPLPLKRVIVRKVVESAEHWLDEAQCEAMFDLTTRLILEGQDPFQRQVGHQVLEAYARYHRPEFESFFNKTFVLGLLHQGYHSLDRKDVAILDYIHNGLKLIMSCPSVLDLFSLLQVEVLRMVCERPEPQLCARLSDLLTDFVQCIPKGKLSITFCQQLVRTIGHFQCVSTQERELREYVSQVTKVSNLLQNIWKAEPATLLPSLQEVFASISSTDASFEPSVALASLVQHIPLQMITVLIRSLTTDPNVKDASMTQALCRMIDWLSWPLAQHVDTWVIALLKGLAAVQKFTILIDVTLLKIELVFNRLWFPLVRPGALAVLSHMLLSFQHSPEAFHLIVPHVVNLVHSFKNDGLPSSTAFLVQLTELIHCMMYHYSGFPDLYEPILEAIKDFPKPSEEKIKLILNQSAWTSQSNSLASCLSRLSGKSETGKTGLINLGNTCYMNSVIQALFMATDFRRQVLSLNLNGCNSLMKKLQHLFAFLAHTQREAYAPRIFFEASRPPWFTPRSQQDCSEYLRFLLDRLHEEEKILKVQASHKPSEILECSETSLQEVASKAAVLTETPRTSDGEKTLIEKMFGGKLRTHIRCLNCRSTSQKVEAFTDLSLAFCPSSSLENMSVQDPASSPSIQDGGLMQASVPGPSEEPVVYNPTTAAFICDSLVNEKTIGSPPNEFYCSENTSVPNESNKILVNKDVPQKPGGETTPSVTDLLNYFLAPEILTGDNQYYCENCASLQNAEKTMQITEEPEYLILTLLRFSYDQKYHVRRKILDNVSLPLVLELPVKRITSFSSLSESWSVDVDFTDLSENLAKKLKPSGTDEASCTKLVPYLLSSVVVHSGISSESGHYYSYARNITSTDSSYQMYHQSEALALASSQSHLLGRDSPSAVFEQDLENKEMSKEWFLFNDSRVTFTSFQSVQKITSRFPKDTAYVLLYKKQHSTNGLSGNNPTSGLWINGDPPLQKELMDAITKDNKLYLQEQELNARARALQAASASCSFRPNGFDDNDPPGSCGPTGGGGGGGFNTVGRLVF
Test: log2 ratio of Biotin-Ahx-Ub-VS probe labelling (compound/DMSO); higher = less target engagement, active = hit call of the paper (q ≤ 0.05, log2 ratio ≤ -1)
Conditions: treatment time: 3 h
In short: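 HEK293T lysate (495 µg per sample, in Tris/CHAPS/IGEPAL buffer with protease inhibitors) was treated in triplicate with compound over a concentration series or DMSO for 3 h, then with Biotin-Ahx-Ub-VS (0.5 µM final) for 1 h. Labelled DUBs were NeutrAvidin-enriched, digested with LysC and trypsin, and run by diaPASEF LC-MS/MS. Spectronaut label-free protein quantities were global-median-normalised. Values are average log2 ratios compound/DMSO from an unpaired t-test, using proteins with ≥2 unique peptides.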

Measured: log2 ratio of Biotin-Ahx-Ub-VS probe labelling

O=C(CCl)NC1CCCc2ccccc21 (centres undefined)
inactive: compound concentration: 0.78uM -0.0722 | compound concentration: 1.56uM -0.0473 | compound concentration: 3.13uM -0.124 | compound concentration: 6.25uM -0.102 | compound concentration: 12.5uM -0.214 | compound concentration: 25uM -0.157 | compound concentration: 50uM -0.0382 | compound concentration: 100uM -0.104 | compound concentration: 200uM -0.148
